About 83,000 compounds went through this panel and 20% of them were active in at least one assay; those are over-represented in the sample as a whole.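 The endpoint reported here, percent growth, reads 100 for growth as untreated, 0 for no net growth and -100 for all cells dead.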 Values without a mark were called inactive. Active and inactive are the calls of the source. How the source made its calls: active means growth percent below 10; inactive means the rest.

The values below come from PubChem BioAssay (NCI).

What all share (test): NCI-60 one-dose screen, 48 h (100 = growth as untreated, 0 = no growth, -100 = all killed)
Holding throughout (conditions): 10 µM unless noted

For experiment [1], the system named is SR leukemia.
In experiment [2] the test system is RPMI-8226 leukemia.
For experiment [3], the system named is OVCAR-8 ovarian.
The subject of experiment [4] is OVCAR-4 ovarian.
In experiment [5] the test system is SK-OV-3 ovarian.
For experiment [6], the system named is IGROV1 ovarian.
Experiment [7] deals with OVCAR-3 ovarian.
Experiment [8] deals with NCI/ADR-RES ovarian.
Experiment [9] relates to T-47D breast.
Experiment [10] deals with BT-549 breast.
Experiment [11] has as its system MDA-MB-435 melanoma.
The subject of experiment [12] is MCF7 breast.
Experiment [13] has as its system HCT-116 colon.
For experiment [14], the system named is HCC-2998 colon.
Experiment [15] deals with KM12 colon.
The subject of experiment [16] is MDA-MB-468 breast.
Experiment [17] has as its system OVCAR-5 ovarian.
In experiment [18] the test system is HS 578T breast.
Experiment [19] concerns SW-620 colon.

`Cc1ccc2c(N)c(C(=O)Nc3ccc(-c4ccccc4)cc3)sc2n1`: the growth is 43.1% in experiment [1]; 49.2% in [2]; 73.4% in experiment [3]; 47.3% in [4]; 60.3% in experiment [5]; 72.5% in experiment [6]. The growth is 79.1% in [7]; 50.5% in [8]; 29.5% in experiment [9]; 53.2% in experiment [10]; 69.1% in [11]; 43.2% in experiment [12]. Further, the growth was 29.5% in [13], 101% in experiment [14], 77.3% in experiment [15] and 17.8% in experiment [16].
As to `Cc1cc2nc3c([nH]c2cc1C)c1ccc(=O)cc1n3CCN(C)C`, the growth in experiment [1] is 3.01% (active); in experiment [3] it was 34%; in experiment [17] it was 39.8%; in experiment [4], 46.9%; in experiment [5], 63.7%; in [6], 28.2%. The growth in experiment [7] was 67.3%; in [18], 81.3%; in [8], 33.6%; in experiment [10], 65.5%; in experiment [11], 45%; in [19], 22.6%. For the same compound, the growth in [12] is 12%; in experiment [13], 14.4%; in experiment [14], 26.8%; in experiment [15], 43.4%; in [16], 43%.
Turning to `O=C(Cn1nc(-c2ccccc2)ccc1=O)N/N=C/c1ccc(N2CCOCC2)cc1`, the growth in [1] was 85.9%; in [3] it was 102%; in [17], 107%; in experiment [4] it was 93.9%; in experiment [5], 107%; in [6], 113%. Also, the growth in [7] was 103%; in experiment [18] it was 86.6%; in experiment [9], 69.4%; in [10], 121%; in [11], 97.6%; in experiment [19], 102%. Besides, the growth in experiment [12] is 83.8%; in experiment [14] it was 113%; in experiment [15] it was 102%; in [16], 104%.
Consider `COc1cc(-c2cc(-c3cccc(OCC(=O)O)c3)[nH]c(=O)c2C#N)cc(OC)c1OC`, for which the growth in [1] is 83.6%; in [2] it was 98.6%; in experiment [3], 102%; in experiment [4] it was 98.2%; in [5], 100%; in [6], 109%. Also, the growth in experiment [7] is 110%; in experiment [9] it was 103%; in experiment [10] it was 100%; in experiment [11], 106%; in experiment [12] it was 97.1%; in experiment [13] it was 92.8%. For the same compound, the values for the growth in experiment [14], in experiment [15] and in experiment [16] were 110%, 105% and 96.7%, respectively.
Turning to `Cc1ccc(C(SCCNCc2cc(N(C)C)ccn2)(c2ccccc2)c2ccccc2)cc1`, the growth in experiment [1] is -45.1% (active); in experiment [3], -52.5% (active); in experiment [17] it was -19.9% (active); in experiment [4] it was 11.4%; in experiment [5], -10.5% (active); in experiment [6], 6.28% (active). Moreover, the growth was -46.7% (active) in experiment [7]; -45.7% (active) in experiment [18]; -56.8% (active) in [8]; -39% (active) in [9]; -51.8% (active) in [10]; -75.4% (active) in experiment [11]. Moreover, the growth is -79.4% (active) in [19]; -80.5% (active) in experiment [12]; -80.5% (active) in [13]; -93.8% (active) in experiment [14]; -40.1% (active) in experiment [15]; -69.5% (active) in [16].
Take `O=C(COc1ccc(NC(=O)Nc2ccc(Cl)c(Cl)c2)cc1)N=Nc1c(O)[nH]c2ccc([N+](=O)[O-])cc12`: the growth was 25.5% in [1]; 78.1% in [3]; 74.4% in [17]; 75.2% in experiment [4]; 95.2% in experiment [5]; 74.4% in experiment [6]. Besides, the growth in [7] was 56.8%; in experiment [18], 57.4%; in experiment [8], 100%; in experiment [9] it was 66%; in [10], 50%; in experiment [11], 59.5%. The growth is 15.9% in experiment [19]; 30.6% in [12]; 11.3% in [13]; 82.6% in [14]; 42.2% in experiment [15]; 32.6% in experiment [16].
On to `CCOC(=O)/C=C/c1cccc2c1C(=O)NC(C)(c1cc3cc(Cl)ccc3oc1=O)N2` (stereo not given), for which the growth is 1.88% (active) in experiment [1]; 17.7% in [2]; 39.1% in experiment [3]; 36.7% in experiment [4]; -0.634% (active) in [5]; 13% in [6]. Further, the growth is 34.4% in [7]; 41% in experiment [18]; 16.3% in [9]; 24.7% in experiment [10]; 42.1% in [11]; 40.9% in experiment [19]. In addition, the growth is 26.5% in experiment [12], 17.6% in [13], 38.7% in [14] and 26% in [15].
`Cc1ccc(S(=O)(=O)c2nc(S(=O)(=O)c3ccc(C)cc3)c(N3CCN(C)CC3)s2)cc1`: the growth in experiment [1] was 16.1%; in [2], 52.2%; in experiment [3], 48%; in experiment [4] it was 62.5%; in [5], 124%; in [6], 77.1%. Moreover, the growth is 46.1% in [7]; 81.1% in experiment [18]; 44.4% in experiment [8]; 43.4% in experiment [10]; 8.29% (active) in [11]; 36.1% in [19]. Moreover, the growth is 43.1% in experiment [12]; 46.9% in [13]; 107% in experiment [14]; 76.4% in [15]; -15% (active) in experiment [16].
As for `Cc1cc2nc3c4ccccc4n(CCNCCN(C)C)c3nc2cc1C`, the growth was -1.38% (active) in [1]; -25.9% (active) in experiment [2]; 24.2% in experiment [3]; 68.8% in experiment [5]; 20% in experiment [6]; 40.5% in experiment [7]. Besides, the growth is 44.9% in [18]; 24.6% in experiment [8]; 52.2% in [9]; 23.8% in [10]; 8.22% (active) in experiment [11]; -19.6% (active) in experiment [19]. For the same compound, the growth in [12] is -28.8% (active); in experiment [13], -57.8% (active); in [14], -56.7% (active); in [15] it was 27.4%; in [16] it was -54.4% (active).
